Test results published in article PMC12136788.
Substitutions are numbered along the chain they refer to. The full ranking holds about 24,000 sequences; the median of “enrichment r” is about 0.99, and the highest 2% start at about 3.7. The entries come from a sample that favours the highest values as a whole.

B1: chr12:1897663:1897664:+_ENSG00000006831_ENST00000357103|hu_mus|motif|central (ssRNA)
RNA: GGGAGUUCUACAGUCCGACGAUCGCUUUGUGAUUUCAGCAACUUAUAGAGGGGAGAGAGGAAAUACUGAAAAAGGCCACGGUUUAAUGAUGAGAGAGUGAAGGUGUACAGGUUCCUAACCAGCCUAGGGCCAAAAAAGGAGACCAACAGAGGAUUGAGCAUCA
B2: chr12:1897663:1897664:+_ENSG00000006831_ENST00000357103|hu_mus|FALSE|FALSE (ssRNA)
RNA: B1 RNA with G80U, G81A
B3: chr1:6284582:6284583:-_ENSG00000116237_ENST00000343813|hu_hu|FALSE|FALSE (ssRNA)
RNA: GGGAGUUCUACAGUCCGACGAUCAGCUAGGAAUACCCCUUUGAAUGUGUACUGCUACUUAUAAAAAAUAGGUAUGUAGCUAUGAUUAAAUAGAUGAAGGGCCAAAGCAUCCUAUGAGGAAGUAUUUUUAAAAUUGUAUAGAUGCAACAGAGGAUUGAGCAUCA
B4: chr9:14812383:14812384:-_ENSMUSG00000031934_ENSMUST00000164273|mus_mus|mus_mus_mus_hu_True|68_98 (ssRNA)
RNA: GGGAGUUCUACAGUCCGACGAUCAUAGCCCAGGUAGAUACAUGCCAACAGUAUAAUGAUGAGUGUCACCAGCCGGCAGCUAAUGUACUUGAUGAUUAAAUUAUUAGAAUUUUUCUUUGUCUUCAAGUACUGCUCCACAAUUGGCAACAGAGGAUUGAGCAUCA
B5: chrX:98862621:98862622:+_ENSMUSG00000034160_ENSMUST00000044475|mus_hu|mus_mus_mus_hu_False|78_78 (ssRNA)
RNA: GGGAGUUCUACAGUCCGACGAUCCUGCAUCUCCUUUAGAGUGUUUCCCAUAUUAGAAUAAGCAUCAGCAAAGGUAGGACUGAUUCGAAUAGCCUCCUUAUAAUGCAUCAGAGCUUCCUGCAGUUUUCCCUGCUGCUGCAGUACCAACAGAGGAUUGAGCAUCA
B6: chr1:6284582:6284583:-_ENSG00000116237_ENST00000343813|hu_hu|motif|central (ssRNA)
RNA: B3 RNA with U80G, A81G

biological target: T1, UNK ZnF1-3 (human, UniProt Q9C0B0 31-174); assay: nsRBNS (natural sequence RNA bind-n-seq); RBNS binding buffer (assumed for nsRBNS): 25 mM Tris pH 7.5, 150 mM KCl, 3 mM MgCl2, 0.01% Triton X-100, 500 ug/ml BSA, 20 U/ml SUPERase-In, 4 C; UNK is unkempt and MSI1 is Musashi-1; names of the RNAs are library labels; protein concentration not given here; high values mean tight binding
T1 sequence: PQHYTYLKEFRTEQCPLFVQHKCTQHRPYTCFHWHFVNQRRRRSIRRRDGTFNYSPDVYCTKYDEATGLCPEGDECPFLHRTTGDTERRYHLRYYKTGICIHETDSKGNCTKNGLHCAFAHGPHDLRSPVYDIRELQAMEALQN

Binder	binding signal [enrichment R]
B1	3.48
B2	3.52
B3	6.19
B4	1.27
B5	1.09
B6	6.98
